Screening results as filed in PubChem BioAssay.
STK33 kin inh: STK33 kinase inhibitors, primary screen, biochemical, luminescence, ADP-Glo, MBP substrate; 27,000 tested, 0.44% active; inhibition, % at 12.5 µM; AID 2322, 2010; Serine/threonine-protein kinase 33 (Homo sapiens), Q9BYT3; in the data active = inhibition above about 20%
mut p53 react: mutant p53 pathway re-activators, primary screen, cell-based, SW480, luciferase, single point, HTS. activation, % at 9.98 µM. SW480 PUMA-promoter luciferase, p53 mutant reactivation. AID 624151, 2012. 28,000 tested, 1.5% active; in the data active = activation above about 52%
ID4 binder: binders of human ID4 protein, primary screen, biochemical, small molecule microarray, single point. DNA-binding protein inhibitor ID-4 (Homo sapiens), P47928. AID 624137, 2012. Flag-ID4 binding, fluorescence F/B. calls only. 31,000 tested, 1.2% active; call rule not given here;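 also: a binder raises fluorescence above local background on the spot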
* hit, by the source's call; i = inactive; ? = inconclusive; . = no result given; + = active, no number. Most compounds without a hit are left out; they make up all but 2% or so of the library.

SMILES	STK33 kin inh	mut p53 react	ID4 binder
CNC[C@H]1Oc2ccc(NC(=O)Cc3cn(C)c4ccccc34)cc2CC(=O)N([C@@H](C)CO)C[C@@H]1C	-2	-2	i
CSc1nncc(-c2ccc(Cl)cc2)n1	.	63*	i
O=C(NCCc1c[nH]c2ccccc12)NC1CCCCC1	-2	84*	i
CCCn1nnc(NC(=O)C(C)Oc2ccc(Cl)cc2Cl)n1 (configuration not stated)	3	-3	i
CSc1ccccc1NC(=O)CSc1nccn1C	3	6	i
O=C(O)CSc1c[nH]c2ccccc12	-3	-6	i
C=CCN1CCc2cc(OC)c(OC)cc2C1C#Cc1ccccc1 (configuration not stated)	-3	.	i
Cc1occc1C(=O)Nc1sc2c(c1C(=O)NCc1cccnc1)CCCC2	4	18	+
COc1ccc([Si](C)(C)[C@H]2[C@H](CCO)O[C@@]3(C(=O)N(Cc4ccc(N5CCOC5=O)cc4)c4ccccc43)[C@@H]2C)cc1	?	.	i
S=C(NC1CCCCC1)Sc1ccc(Cl)cc1	-2	.	.
COc1cc(/C=C2\Oc3cc(O)ccc3C2=O)ccc1O	78*	.	.
Cc1cc(C)c(C)c(OCC(=O)NCc2ccccn2)c1	-1	8	i
COc1ccc2c(c1)OC/C(=C\c1ccc(OC)c(O)c1)C2=O	11	.	.
C/C(=C\CC(C)(C)/C=C/Cc1ccoc1)C(=O)O	-4	.	.
O=c1[nH]c2cc(Cl)ccc2c(-c2ccccc2)c1SC1=NCCS1	.	-34	i
Cc1cc(C)c2c(=O)[nH]c(SCC(=O)N3CCOCC3)nc2n1	-2	-1	+
O=C(NCCCN1CCOCC1)c1ccc2nc(-c3ccccc3)c(-c3ccccc3)nc2c1	-4	4	i
Cc1ccc2nc(-c3ccc(NC(=O)C(C)Oc4ccc5c(C)cc(=O)oc5c4)cc3)sc2c1 (configuration not stated)	10	77*	i
Cc1cccnc1NC(=S)NC(=O)c1cncc(Br)c1	-2	108*	i
CCc1nc(N)nc(N)c1-c1ccc(Cl)cc1	-3	.	.
CC1(C)CC(=O)c2c(O)cc(OCC(=O)c3ccc(Cl)c(Cl)c3)cc2O1	2	39	i
COC(=O)c1c2oc(c1C(=O)OC)C(=O)N(C)Cc1cn(nn1)C[C@H](Cc1ccccc1)NC(=O)N[C@H](CO)CC2	.	.	+
CSc1ccc(C2C(C(=O)c3sc(C)nc3C)C(=O)C(=O)N2Cc2cccnc2)cc1 (configuration not stated)	-1	28	+
O=S(=O)(NC[C@@H]1CCCN(Cc2ccc(OCCO)cc2)C1)c1cccc2cccnc12	-3	.	.
C[C@@H]1CCCCO[C@H](CN(C)Cc2ccc(C(=O)O)cc2)[C@H](C)CN([C@H](C)CO)C(=O)c2cc(NS(=O)(=O)c3ccccc3)ccc2O1	.	5	.
SMILES	STK33 kin inh	mut p53 react	ID4 binder
O=C1c2ccccc2C(=O)N1CCc1nc(-c2ccccn2)no1	1	18	i
O=S(=O)(Nc1ccc(O)c(Sc2nc3ccccc3s2)c1)c1ccccc1	.	-22	i
CCOC(=O)c1c(NC(=O)c2ccccc2N(C)S(C)(=O)=O)sc2c1CCCC2	-1	7	i
CCCn1nnc(NC(=O)COc2ccccc2Cl)n1	5	64*	i
COC(=O)c1sccc1-c1ccc(-c2ccn(C(=O)c3ccc(Cl)cc3)n2)o1	.	97*	i
O=C(NC(=S)NCc1cccnc1)c1ccc(-c2cccc(Cl)c2Cl)o1	6	61*	i
CC(C)(CCO[C@@H]1O[C@H](CO[C@@H]2OC[C@@H](O)[C@H](O)[C@H]2O)[C@@H](O)[C@H](O)[C@H]1O)C[C@@H]1C(C(=O)O)=CC[C@]2(C(=O)O)C1=CCC1[C@@]3(C)CC[C@H](O[C@@H]4O[C@H](CO[C@@H]5O[C@H](CO)[C@@H](O)[C@H](O)[C@H]5O)[C@@H](O)[C@H](O)[C@H]4O)C(C)(C)C3CC[C@]12C (some centres not stated)	-4	-74	.
c1ccc(OCc2nc3ccccc3n2Cc2ccccn2)cc1	0	59*	i
O=C(Nc1ccccc1C(=O)NCc1ccco1)c1ccc(-c2ccccc2)cc1	0	58*	i
O=C1c2c(O)ccc(O)c2C(=O)c2c(NCCNCCO)ccc(NCCNCCO)c21	58*	.	i
O=C(CSc1nnnn1-c1ccccc1)Nc1cccc(C(=O)O)c1	0	-8	i
COc1c(C2OCC(OC(C)=O)C(OC(C)=O)C2OC(C)=O)c(O)cc2oc(-c3ccc(OC4OC(CO)C(O)C(O)C4O)cc3)cc(=O)c12 (configuration not stated)	-2	5	i
